Screening results deposited in PubChem by National Center for Advancing Translational Sciences (NCATS).
SW480 rerep: induces DNA re-replication in SW480 colon adenocarcinoma cells | SW480 DNA re-replication, Hoechst DNA content imaging, 48 h | Potency, µM (top dose mostly 46.1 µM), inactives show top-dose re-replication activation, actives largely listed as activators | 1.8% of 340,000 active | AID 624297; note: % of control where 0% means no effect; nearly all actives have a fitted effect of over 55% in size
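Image-based read-out: total Hoechst fluorescence of nuclei (405 nm excitation, 500-530 nm emission), with hits raising the fraction of high-intensity nuclei. SW480 colon cells incubated 48 hr with compounds at 37 C.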
p53 reactivation: restores transcriptional activity of mutant p53; H1299 p53-A138V BP100-luciferase reporter, luminescence, 24 h; Potency, µM (doses to about 92.2 µM), inactives show top-dose activity change, positive = activation, usual class: activators; 0.063% of 320,000 active; AID 504706; note: % of control where 0% means no effect; nearly all actives have a fitted effect of over 45% in size
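H1299 (p53-null), stable ts p53-A138V + BP100-Luc; 1000 cells/well, Opti-MEM/10% FBS; cpd 4 pt, 1:5; 24 h, 37 deg C, 5% CO2; detection reagent 10 min RT; luminescence.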
A-T KAP1 phos: candidate therapy for ataxia-telangiectasia. Potency, µM (series often up to 57.5 µM), for the others: at the top dose activation, actives largely listed as activators. F2112 A-T fibroblasts, KAP-1 phosphorylation AlphaLISA; neocarzinostatin DNA damage 30 min before lysis. 0.19% of 320,000 active; note: % of control where 0% means no effect; nearly all actives have a fitted effect of over 45% in size
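ATM-like activity read as KAP-1 phosphorylation via AlphaLISA donor/acceptor antibody pairs after lysis and 6 hr at 25C. Cells were ATM-null patient fibroblasts (F2112, hTERT), dosed 60 min, then exposed to the DSB inducer NCS for 30 min.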
ELG1 genotox: induces genotoxicity in HEK293T cells with luciferase-tagged ELG1 | HEK293T ELG1-luciferase reporter, luminescence, 16 h | Potency, µM (series often up to 46 µM), without a hit: at the top dose activity change, positive = activation, usual class: activators | 1.3% of 330,000 active; note: % of control where 0% means no effect; nearly all actives have a fitted effect of over 60% in size
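Luminescence read-out: rising ELG1-luciferase signal, reflecting elevated ELG1 protein under genetic stress, flags genotoxic compounds. Cells were treated for 16 hr at 37 °C before ONE-Glo detection.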
MCF10A rerep: DNA re-replication induction in MCF 10a cells; 2.9% of 350,000 active; MCF 10A DNA re-replication, Hoechst nuclear intensity, 48 h; AID 624296; Potency, µM (top dose mostly 46.1 µM), without a hit: top-dose activity, positive = re-replication, actives largely listed as activators; note: % of control where 0% means no effect; nearly all actives have a fitted effect of over 50% in size
ELG1 repair inh: blocks ELG1-dependent DNA repair in HEK293T cells; HEK293T ELG1-luciferase reporter, luminescence, 16 h; DNA damage induced by 5-fluorouridine; Potency, µM (titrated, usually from 46.1 µM), inactives show at the top dose activity change, negative = inhibition, usual class: inhibitors; 2.3% of 330,000 active; note: % is set by controls: 0 for no effect and ±100 for the full control effect; nearly all actives have a fitted effect of over 55% in size
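Reporter activity after DNA damage by 5-fluorouridine is monitored. Compound-treated cells incubate 16 hr at 37 °C, then ONE-Glo is added for 30 min before luminescence reading.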
The depositor's hits bear a star; u = inconclusive; x = not tested or not shown; [ ] = remark or other dose. An excerpt weighted towards active compounds, which were near 7.1% of everything screened. Calls come from the whole dose curve; as a rule, active = well fitted curve in the direction sought with a large enough effect; inconclusive = small, poorly fitted or top-dose-only effect, or another doubt; inactive = no such curve, though single readings can be large; an effect the other way counts as inactive or inconclusive. Potency is the fitted concentration of half-maximal effect.

SMILES | SW480 rerep | p53 reactivation | A-T KAP1 phos | ELG1 genotox | MCF10A rerep | ELG1 repair inh
CC1CCCC(C)N1CCOc1cc(N)ccc1C#N (stereo not given) | -7.7% | x | x | x | u | x
Cc1cnc(C(=O)Nc2nnc(C(C)C)s2)cn1 | -9.4% | u | 5.0% | 9.2µM* | 1.2% | u
CC12CCC3c4ccc(O)cc4CCC3C1CC(=NO)C2O (stereo not given) | -3.0% | x | x | x | 3.1% | x
CCN(CC)C(=O)[C@H]1CC(CC(=O)NCCC2=CCCCC2)C(=O)N2CCc3c([nH]c4ccccc34)[C@]12C (stereo not given in full) | u | 2.1% | 22.2% | -4.7% | 3.1% | -28.4%
COc1ccc(Cc2nnc(NC(C)=O)s2)cc1 | -16.9% | 4.2% | 8.3%[11.5 µM] | 9.9% | 13.5% | 1.9%
CCN(CC)S(=O)(=O)c1ccc(N2CC(C(=O)N3Cc4ccccc4CC3C(N)=O)CC2=O)cc1 (stereo not given) | -9.8% | -5.4% | 11.8% | 2.2% | -3.7% | 0.0%
O=C(Nc1nc2ccccc2s1)c1ccc(F)cc1 | -5.0% | 3.4% | 8.9% | 2.59µM* | -0.8% | u
CCOc1ccc(Nc2c3ccccc3nc3ccccc23)cc1 | 4.61µM* | -6.3% | 10.4% | -7.4% | 3.26µM* | 5.8µM*
Cc1ccc(/C=C2/NC(=O)N(Cc3ccc(Br)cc3)C2=O)o1 | u | -10.5% | -4.0% | 12.4% | 16.4µM* | u
CCN(CC(=O)Nc1cc(Cl)ccc1C)C(=O)c1ccc(N2CCCC2=O)cc1 | -6.4% | 0.0% | 1.4% | 0.4% | 6.8% | u
CCOC(=O)c1sc2nc3c(SCC(=O)O)cc(C(=O)c4ccccc4O)cn3c(=O)c2c1C | 16.3% | 1.7% | -3.8% | 1.7% | 1.1% | 10.5%
COc1ccc(-c2csc(NC(=O)COc3ccc(N(C)S(=O)(=O)c4ccc(C)cc4)cc3)n2)cc1 | 8.0% | u | -1.6% | -4.3% | 10.4% | 7.31µM*
O=S(=O)(Nc1ccccc1OC(F)F)c1ccc(S(=O)(=O)N2CCCC2)cc1 | -7.6% | -8.4% | -3.4% | -0.4% | 7.0% | -1.6%
COc1ccc(C(=O)/C=C\c2ccc(NC(=O)c3cccs3)cc2)cc1 | 18.4µM* | 0.5% | 0.8% | 3.8% | u | u
CCOc1ccc(CCN2C(=S)N([C@@H](CC(C)C)CN3CCCC3CN3C(=S)NC[C@@H]3Cc3ccc(O)cc3)C[C@@H]2CC(C)C)cc1 (stereo not given in full) | -2.5% | x | x | x | 14.2% | x
Cc1cnn(CCC(=O)NNC(=S)Nc2ccccc2)c1 | u | -4.1% | 4.5% | 0.6% | -19.3% | 10.3%
Cc1cc(C)cc(N(C(=O)c2ccccn2)C(C(=O)NC2CCCCC2)c2ccncc2)c1 (stereo not given) | 5.0% | 1.1% | -1.4% | 0.7% | 14.9% | -2.0%
O=C(CNC(=S)N(Cc1ccccc1)Cc1ccccc1F)NCc1ccccc1 | -0.7% | -3.9% | -3.0% | -4.7% | u | u
CC(C)CN(C(=O)c1cccc(S(=O)(=O)N2CCN(c3ccc(F)cc3)CC2)c1)C1CCS(=O)(=O)C1 (stereo not given) | -6.6% | 1.5% | 8.5% | 1.2% | -1.3% | -3.8%
O=c1oc2ccccc2c2c1C1O[C@](c3ccsc3)(Cc3c1ccc1ccccc31)O2 | x | x | -9.5%[11.5 µM] | x | x | x
CCc1ccc(S(=O)(=O)Nc2ccc(-c3nc4cccnc4s3)cc2)s1 | 18.8% | u | 32.9% | 14.6µM* | u | u
CN(Cc1ccccc1)C(=O)c1ccc(NC(=O)Cc2ccc(NC(=O)C3CCN(C(=O)CCc4ccccc4)CC3)cc2)cc1 | u | x | x | x | 14.6µM* | x
CC(NS(=O)(=O)c1ccc(OCC(=O)N2CCOCC2)cc1)c1ccccc1 (stereo not given) | -2.6% | 1.8% | x | -0.5% | -7.5% | 0.8%
CCN(C(=O)c1cc2ccccc2oc1=O)c1cccc(C)c1 | -0.3% | 6.5% | x | 12.0% | 1.0% | 23.6%
c1ccc(-c2nc(N3CCCC3)nc3ccccc23)cc1 | 18.4µM* | -7.2% | 4.4% | 0.1% | 23.1µM* | 2.3%
